We go through 13 compounds from PubChem BioAssay.

Calls of active or inactive are those of the source.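 Rule for the calls, unless noted: active = efflux inhibition above 0.42, the validation set average plus 4 SD; inconclusive = no clear call, values can overlap the other calls; inactive = the rest.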

Experiment [1] is described as follows: reduced mouse 2C T cell binding to pMHC/ICAM-1 vesicles – MLPCN validation set, flow cytometry, LFA-1/ICAM-1 modulator project, pilot screen (AID 2523;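 active = response below a set limit, under 55% cells CD8-positive and vesicle-bound, and CD8 cells' 90th-percentile brightness under 279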;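 for vesicle binding response: mean PE anti-B7-1 fluorescence of CD8+ cells relative to row control; 100% = QL9-loaded vesicles with DMSO vehicle in the same plate row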). The conditions noted are these: 2C mouse CD8+ T cells, at 7 µM, stronger effect = lower value; double positive events: measured here: CD8+/vesicle+ event percentage. In general terms: In flow cytometry, cells or beads pass a laser one at a time.

In experiment [2] the target is Integrin beta-1 (Homo sapiens) + Integrin alpha-4 (Homo sapiens) (UniProt P13612+P05556). The experiment is described as follows: alpha4beta1 integrin LIBS antibody binding reduction – U937 cells, HUTS-21 mAb, flow cytometry, validation set, VLA-4 allosteric modulator project, pilot screen (AID 2674;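 active = inhibition above 50%, about 3 SD of the validation set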;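 note: antibody binding induced by the VLA-4 ligand LDV present at three times its Kd; 0% = LDV ligand with antibody and no compound and 100% = antibody without LDV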). The following applies: HUTS-21 LIBS mAb binding, at 6.7 µM, stronger effect = higher value, binding induced by LDV ligand.
Integrin beta-1 (Homo sapiens) + Integrin alpha-4 (Homo sapiens), sequence (P05556 whole entry, looked up): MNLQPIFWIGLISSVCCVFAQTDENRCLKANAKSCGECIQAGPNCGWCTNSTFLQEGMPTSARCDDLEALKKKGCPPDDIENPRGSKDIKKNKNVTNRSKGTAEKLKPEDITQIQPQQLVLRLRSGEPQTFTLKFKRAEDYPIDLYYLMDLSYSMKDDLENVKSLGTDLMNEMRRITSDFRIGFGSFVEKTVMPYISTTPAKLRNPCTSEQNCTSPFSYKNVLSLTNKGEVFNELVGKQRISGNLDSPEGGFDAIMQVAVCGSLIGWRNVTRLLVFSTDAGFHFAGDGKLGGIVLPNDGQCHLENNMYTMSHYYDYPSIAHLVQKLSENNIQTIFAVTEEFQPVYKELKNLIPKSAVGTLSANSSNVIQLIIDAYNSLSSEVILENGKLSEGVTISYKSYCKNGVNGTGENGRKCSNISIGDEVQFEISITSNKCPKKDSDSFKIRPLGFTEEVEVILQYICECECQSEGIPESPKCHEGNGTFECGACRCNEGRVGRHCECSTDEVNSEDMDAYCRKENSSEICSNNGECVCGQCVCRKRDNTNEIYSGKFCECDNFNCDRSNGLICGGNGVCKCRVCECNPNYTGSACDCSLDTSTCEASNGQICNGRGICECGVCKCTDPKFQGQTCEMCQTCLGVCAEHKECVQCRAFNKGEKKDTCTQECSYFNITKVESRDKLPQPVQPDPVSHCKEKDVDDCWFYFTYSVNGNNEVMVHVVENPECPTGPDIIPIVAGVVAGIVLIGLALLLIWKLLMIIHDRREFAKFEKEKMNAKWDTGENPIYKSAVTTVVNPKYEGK
Integrin beta-1 (Homo sapiens) + Integrin alpha-4 (Homo sapiens), sequence (P13612 whole entry, looked up): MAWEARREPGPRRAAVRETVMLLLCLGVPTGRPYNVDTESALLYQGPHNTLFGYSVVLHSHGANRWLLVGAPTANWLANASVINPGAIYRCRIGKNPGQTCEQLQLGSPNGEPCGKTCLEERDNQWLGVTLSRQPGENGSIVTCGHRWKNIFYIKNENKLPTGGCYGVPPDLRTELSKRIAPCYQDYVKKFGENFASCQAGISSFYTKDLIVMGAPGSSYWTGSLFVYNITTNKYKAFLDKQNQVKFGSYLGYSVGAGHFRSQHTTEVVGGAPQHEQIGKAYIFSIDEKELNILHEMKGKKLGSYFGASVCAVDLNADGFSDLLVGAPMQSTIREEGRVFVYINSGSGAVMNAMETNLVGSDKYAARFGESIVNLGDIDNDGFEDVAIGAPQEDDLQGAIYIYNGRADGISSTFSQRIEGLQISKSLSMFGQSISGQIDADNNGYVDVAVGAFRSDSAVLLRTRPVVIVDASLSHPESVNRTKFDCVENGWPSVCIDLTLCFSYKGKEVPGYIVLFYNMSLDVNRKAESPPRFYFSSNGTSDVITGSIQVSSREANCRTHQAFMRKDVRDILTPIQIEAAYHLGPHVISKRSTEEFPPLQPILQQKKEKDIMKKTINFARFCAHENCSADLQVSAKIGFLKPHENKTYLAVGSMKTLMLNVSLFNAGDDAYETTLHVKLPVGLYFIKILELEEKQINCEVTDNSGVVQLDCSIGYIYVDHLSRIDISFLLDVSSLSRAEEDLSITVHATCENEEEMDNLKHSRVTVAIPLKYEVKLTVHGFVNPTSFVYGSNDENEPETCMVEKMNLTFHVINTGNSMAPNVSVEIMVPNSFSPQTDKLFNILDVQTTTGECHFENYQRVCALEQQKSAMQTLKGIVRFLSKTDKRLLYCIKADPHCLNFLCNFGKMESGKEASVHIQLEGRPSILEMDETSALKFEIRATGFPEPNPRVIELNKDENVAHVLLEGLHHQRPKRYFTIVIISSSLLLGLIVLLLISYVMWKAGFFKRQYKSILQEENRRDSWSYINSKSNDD

Experiment [3] in a line: calorie-restriction mimetic ROS inhibitors, yeast – validation compound set, pilot screen (AID 2706;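 active = superoxide response below 65% of plate, a cut near 3 SD across the whole screen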;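 note: yeast exposed to compound for one week at 30 degrees C before staining; 100% = mean of all compound wells on the same plate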). The conditions noted are these: S. cerevisiae aging, superoxide DHE fluorescence; at 10 µM, stronger effect = lower value.
The target of experiment [4] is Beta-adrenergic receptor kinase 1 (Homo sapiens) (UniProt P25098). The experiment is described as follows: GRK2 binders displacing RNA aptamer, biochemical, validation, human GRK2, bead flow cytometry (AID 488806;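 active = aptamer binding inhibition above 30%, about 3 SD of noise from non-fluorescent compounds; inactive = inhibition at or below 30%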). The conditions noted are these: bead-bound GRK2, FAM-aptamer displacement, at 10 µM, stronger effect = higher value.
Beta-adrenergic receptor kinase 1 (Homo sapiens), sequence (P25098 whole entry, looked up): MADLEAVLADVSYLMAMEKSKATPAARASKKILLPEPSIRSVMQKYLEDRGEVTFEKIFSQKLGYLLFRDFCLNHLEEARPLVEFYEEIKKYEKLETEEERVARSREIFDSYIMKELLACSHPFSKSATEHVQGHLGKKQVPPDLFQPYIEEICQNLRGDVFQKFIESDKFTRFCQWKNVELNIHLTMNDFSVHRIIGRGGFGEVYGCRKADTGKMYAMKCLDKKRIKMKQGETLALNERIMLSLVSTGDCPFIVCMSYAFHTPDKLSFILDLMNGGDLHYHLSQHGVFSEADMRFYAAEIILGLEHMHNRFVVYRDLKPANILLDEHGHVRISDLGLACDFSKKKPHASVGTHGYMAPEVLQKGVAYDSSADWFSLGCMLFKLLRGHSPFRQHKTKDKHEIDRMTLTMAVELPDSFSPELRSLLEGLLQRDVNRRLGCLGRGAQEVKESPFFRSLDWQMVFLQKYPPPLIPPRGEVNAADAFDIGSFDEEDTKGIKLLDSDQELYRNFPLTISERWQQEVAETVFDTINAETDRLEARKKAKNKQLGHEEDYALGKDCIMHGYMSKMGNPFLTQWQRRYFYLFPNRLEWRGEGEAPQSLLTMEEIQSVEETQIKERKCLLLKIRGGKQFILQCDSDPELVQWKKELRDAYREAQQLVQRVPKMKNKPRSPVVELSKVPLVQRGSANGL
Experiment [5] has as its target Beta-2 adrenergic receptor (Homo sapiens) (UniProt P07550). The experiment is described as follows: agonist-induced loss of surface beta2AR – cell-based, FAP fluorogen, flow cytometry, validation set, pilot screen (AID 504459;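 active = percent response above 42, roughly 3 SD of non-fluorescent test compounds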;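 note: agonist-driven loss of surface beta2AR via internalization measured by FAP dye flow cytometry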). The following applies: Am2.2-beta2AR cells, at 10 µM, stronger effect = higher value.
Experiment [6] concerns the target AP-2 complex subunit beta (Homo sapiens) (UniProt P63010). The experiment is described as follows: beta-arrestin/AP2 interaction blockers – biochemical, validation set, GST-AP2 beads, flow cytometry, pilot screen (AID 504541;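 active = inhibition above 54%, about 3 SD of non-fluorescent compounds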;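 note: AP2 carries R879A mutation and is captured from E. coli lysate; bead-bound FITC arrestin peptide fluorescence measuring arrestin peptide binding to AP2; 0% = DMSO wells and 100% = excess unlabeled arrestin peptide control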). The following applies: FITC arrestin peptide, at 10 µM, stronger effect = higher value, AP2 beta2 appendage fragment, R879A mutant.
A short description of experiment [7]: cytosolic pH regulators acting via V-ATPase – S. cerevisiae, pHLuorin, HTS validation (AID 504600; in the data active = response above about 15%;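 note: plate controls were DMSO for no effect and reference compound for full effect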). The following applies: V-ATPase proton transport, at 10 µM, stronger effect = higher value.
In experiment [8] the test system is anti-desmoglein-3 scFv antibody binding to human DSG3. The experiment is described as follows: blockers of pathogenic pemphigus antibody–desmoglein-3 binding – biochemical, validation compound set, bead-based, flow cytometry, pilot screen (AID 588368;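 active = binding below the plate cutoff, the plate median minus 3 SD, with a reading above zero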;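 note: signal is the median channel fluorescence of bead-bound GFP antibody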). The conditions noted are these: Protein G beads, DSG3-Fc, scFv-GFP binding, at 10 µM, stronger effect = lower value.
The nature of experiment [9]: Nile Red efflux blockade in pump-expressing yeast – validation compound set, multiplex, phenotypic, pilot screen (AID 588506).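 Note: Nile Red retained in cells so higher fluorescence means more efflux inhibition; 0 = negative control wells and 1 = enniatin B 25 µM full block.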 The conditions noted are these: S. cerevisiae pump-expressing triplex, Nile Red efflux flow cytometry; at 10 µM; stronger effect = higher value; the pumps come from Candida albicans.
The target of experiment [10] is ATP-binding cassette sub-family B member 6 (Homo sapiens) (UniProt Q9NP58). The experiment is described as follows: blockers of ABCB6-driven porphyrin uptake – K562-ABCB6 cells, flow cytometry, validation set, pilot screen (AID 588550;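 active = inhibition above the screen-wide mean plus 3 SD, about 51%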;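 note: 0% = DMSO wells and 100% = benzethonium chloride 70 µM positive control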). The following applies: K562-ABCB6 porphyrin accumulation, 1 h, at 10 µM, stronger effect = higher value.
ATP-binding cassette sub-family B member 6 (Homo sapiens), sequence (Q9NP58 whole entry, looked up): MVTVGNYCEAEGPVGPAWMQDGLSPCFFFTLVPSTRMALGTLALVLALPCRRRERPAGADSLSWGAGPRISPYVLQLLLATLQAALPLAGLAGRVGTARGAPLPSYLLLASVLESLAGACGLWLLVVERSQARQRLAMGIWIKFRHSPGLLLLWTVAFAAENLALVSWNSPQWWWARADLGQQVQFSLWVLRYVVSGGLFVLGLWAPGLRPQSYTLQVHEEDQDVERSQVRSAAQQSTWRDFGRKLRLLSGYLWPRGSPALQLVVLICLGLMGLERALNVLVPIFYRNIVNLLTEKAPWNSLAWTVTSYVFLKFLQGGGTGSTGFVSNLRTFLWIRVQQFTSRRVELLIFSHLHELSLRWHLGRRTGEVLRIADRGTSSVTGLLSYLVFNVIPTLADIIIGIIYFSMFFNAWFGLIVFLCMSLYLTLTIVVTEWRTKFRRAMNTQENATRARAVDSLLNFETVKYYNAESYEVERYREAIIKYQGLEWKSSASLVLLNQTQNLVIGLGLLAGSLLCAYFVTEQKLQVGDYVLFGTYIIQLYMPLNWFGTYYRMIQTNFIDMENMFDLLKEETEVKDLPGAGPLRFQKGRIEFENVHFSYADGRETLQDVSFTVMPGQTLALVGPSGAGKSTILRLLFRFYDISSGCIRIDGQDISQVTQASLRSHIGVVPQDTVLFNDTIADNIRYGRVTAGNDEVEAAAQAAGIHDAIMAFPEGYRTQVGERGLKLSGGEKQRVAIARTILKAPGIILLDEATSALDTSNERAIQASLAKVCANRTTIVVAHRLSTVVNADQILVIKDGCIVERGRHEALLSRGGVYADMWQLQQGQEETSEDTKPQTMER
The nature of experiment [11]: AML differentiation inducers, ER-HoxA9 marrow cells – cell-based, GFP/MAC1 double positive, flow cytometry, validation set, primary screen (AID 588685;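 active = differentiation response of at least 50%, scaled between solvent and reference control, from cells with both markers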;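 note: compound exposure lasts four days before antibody staining and flow analysis; 0% = DMSO wells and 100% = 5 µM fulvestrant positive control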). The conditions noted are these: stronger effect = higher value, normalized: vehicle 0, fulvestrant 100.

AP-2 complex subunit beta (Homo sapiens), sequence (P63010 whole entry, looked up, the tested form may be a part, one chain of several): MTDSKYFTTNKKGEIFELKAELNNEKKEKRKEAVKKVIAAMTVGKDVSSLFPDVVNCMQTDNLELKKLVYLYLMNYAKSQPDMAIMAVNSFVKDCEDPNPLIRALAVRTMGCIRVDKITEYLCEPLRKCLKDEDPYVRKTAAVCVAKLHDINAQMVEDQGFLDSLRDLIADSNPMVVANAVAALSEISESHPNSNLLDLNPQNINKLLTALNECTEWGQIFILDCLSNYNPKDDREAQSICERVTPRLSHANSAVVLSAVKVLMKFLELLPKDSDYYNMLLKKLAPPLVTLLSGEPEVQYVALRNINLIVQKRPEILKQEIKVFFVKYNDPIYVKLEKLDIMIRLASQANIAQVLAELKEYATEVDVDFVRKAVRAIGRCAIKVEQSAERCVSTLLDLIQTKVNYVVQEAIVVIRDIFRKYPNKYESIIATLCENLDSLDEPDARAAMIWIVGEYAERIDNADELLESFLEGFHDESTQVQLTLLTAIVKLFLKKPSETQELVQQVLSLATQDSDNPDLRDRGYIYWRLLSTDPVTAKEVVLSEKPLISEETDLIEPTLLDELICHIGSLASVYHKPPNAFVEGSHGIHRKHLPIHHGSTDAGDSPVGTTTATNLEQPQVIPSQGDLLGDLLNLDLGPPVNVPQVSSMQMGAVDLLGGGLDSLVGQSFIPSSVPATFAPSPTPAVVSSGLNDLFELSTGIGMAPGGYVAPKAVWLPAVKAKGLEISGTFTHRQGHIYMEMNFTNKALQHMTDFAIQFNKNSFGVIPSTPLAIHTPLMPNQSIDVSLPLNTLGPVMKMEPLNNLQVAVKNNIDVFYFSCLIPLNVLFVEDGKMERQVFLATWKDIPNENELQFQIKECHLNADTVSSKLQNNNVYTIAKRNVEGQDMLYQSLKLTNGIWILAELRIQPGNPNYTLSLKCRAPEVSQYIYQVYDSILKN
Beta-2 adrenergic receptor (Homo sapiens), sequence (P07550 whole entry, looked up): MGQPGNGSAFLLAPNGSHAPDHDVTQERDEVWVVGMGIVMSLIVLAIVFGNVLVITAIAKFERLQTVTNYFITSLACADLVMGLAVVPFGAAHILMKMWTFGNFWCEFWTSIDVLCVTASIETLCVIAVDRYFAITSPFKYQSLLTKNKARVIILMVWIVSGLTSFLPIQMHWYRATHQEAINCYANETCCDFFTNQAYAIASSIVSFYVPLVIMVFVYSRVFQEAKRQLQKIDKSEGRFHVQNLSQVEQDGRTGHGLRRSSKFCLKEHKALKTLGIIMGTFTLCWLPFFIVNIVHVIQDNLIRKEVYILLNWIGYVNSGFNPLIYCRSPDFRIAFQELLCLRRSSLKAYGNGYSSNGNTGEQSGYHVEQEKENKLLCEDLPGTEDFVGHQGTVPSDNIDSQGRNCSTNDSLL

Compound `CCc1cc(=O)oc2cc(OCC=C(C)C)ccc12` gave a double positive events in [1] of 66.7%. Also, the vesicle binding response in experiment [1] was 297% (inactive). The inhibition (usually the change of the read-out against control, counted positive when it falls) in experiment [2] is 26.9% (inactive); in experiment [6], -1.05% (inactive); in experiment [10], 3% (inactive). The superoxide response (% of plate) in experiment [3] is 89.5% (inactive). Moreover, the aptamer binding inhibition in experiment [4] is 6% (inactive). Also, the values for the response in experiment [5] and in experiment [7] were 1.45% (inactive) and -0.58% (inactive), respectively. The binding (% of control) in experiment [8] is 103% (inactive). In addition, the efflux inhibition (fraction of control) in experiment [9] was -0.03 (inactive). In experiment [11], the differentiation response was -18.4% (inactive).
In experiment [1], `CC1(C)C2CCC1(C(=O)O)c1nc3ccccc3nc12` (stereo unspecified) gave a double positive events of 61.8%. The vesicle binding response in experiment [1] is 372% (inactive). In addition, the inhibition in [2] was -1.12% (inactive); in [6] it was 6.26% (inactive); in [10] it was 20% (inactive). Moreover, the superoxide response (% of plate) in [3] was 72.9% (inactive). Besides, in experiment [4], the aptamer binding inhibition was 2% (inactive). Further, the response in experiment [5] was -10.7% (inactive); in experiment [7], 0.59% (inactive). In experiment [8], the binding (% of control) was 100% (inactive). In addition, the efflux inhibition (fraction of control) in experiment [9] was 0.04 (inactive). In addition, the differentiation response in [11] was -6.96% (inactive).
`COc1ccc(O)c(N)c1` registered a double positive events in experiment [1] of 70.2%. The vesicle binding response in [1] is 381% (inactive). Moreover, the inhibition is -22.3% (inactive) in [2], 20.1% (inactive) in [6] and 7% (inactive) in experiment [10]. Also, the superoxide response (% of plate) in [3] is 104% (inactive). Also, in [4], the aptamer binding inhibition was 5% (inactive). The response in experiment [5] was 76.4% (active); in experiment [7], 3.74% (inactive). Besides, the binding (% of control) in experiment [8] was 99.1% (inactive). In addition, the efflux inhibition (fraction of control) in experiment [9] was -0.1 (inactive). Further, the differentiation response in experiment [11] was -0.8% (inactive).
In [1], `CCc1cccc(OC2OC(CO)C(O)C(O)C2NC(C)=O)c1` (stereo unspecified) returned a double positive events of 69.6%. Besides, in [1], the vesicle binding response is 308% (inactive). Besides, the figures for the inhibition in [2], in experiment [6] and in experiment [10] were -5.38% (inactive), -1.83% (inactive) and 7% (inactive), respectively. Further, the superoxide response (% of plate) in experiment [3] is 98.7% (inactive). Besides, in experiment [4], the aptamer binding inhibition was 1% (inactive). Further, the response in experiment [5] was -16.8% (inactive); in [7], 4.31% (inactive). Further, the binding (% of control) in experiment [8] is 103% (inactive). Also, the efflux inhibition (fraction of control) in experiment [9] was -0.13 (inactive). For the same compound, the differentiation response in experiment [11] is 0.92% (inactive).
In [1], `CCn1c(O)c(/C=C2\C=Nc3ccccc32)sc1=O` registered a double positive events of 63.1%. In [1], the vesicle binding response is 97.1% (inactive). For the same compound, the inhibition in experiment [2] was -0.31% (inactive); in experiment [6], -17.2% (inactive); in experiment [10], 4% (inactive). In [3], the superoxide response (% of plate) was 108% (inactive). Besides, the aptamer binding inhibition in [4] was 1% (inactive). In addition, the response was -3.25% (inactive) in experiment [5] and 0.06% (inactive) in [7]. The binding (% of control) in experiment [8] was 97.5% (inactive). The efflux inhibition (fraction of control) in [9] is -0.44 (inactive). Also, the differentiation response in experiment [11] was -5.68% (inactive).
In [1], `CC(=O)N(CCC1(C(C)C)CCOC(C)(C)C1)Cc1ccco1` (stereo unspecified) yielded a double positive events of 64.3%. The vesicle binding response in experiment [1] was 276% (inactive). Further, the values for the inhibition in experiment [2], in [6] and in [10] were -16.8% (inactive), 0.1% (inactive) and 11% (inactive), respectively. Also, in [3], the superoxide response (% of plate) is 94.3% (inactive). The aptamer binding inhibition in experiment [4] was -4% (inactive). The response in experiment [5] is 3.66% (inactive); in [7] it was -0.44% (inactive). The binding (% of control) in [8] was 105% (inactive). Moreover, in experiment [9], the efflux inhibition (fraction of control) is -0.09 (inactive). In [11], the differentiation response was 12.3% (inactive).
In turn, `CC(C)OC(=O)CC1C(=O)NCCN1C(=S)NC(=O)c1ccccc1Cl` (stereo unspecified) registered a double positive events in experiment [1] of 57.9%. In addition, in [1], the vesicle binding response was 115% (inactive). The inhibition in experiment [2] is -5.11% (inactive); in [6], 7.65% (inactive); in [10], -197% (inactive). For the same compound, the superoxide response (% of plate) in [3] is 94.8% (inactive). Moreover, the aptamer binding inhibition in experiment [4] was 1% (inactive). Besides, the response in [5] is 11.7% (inactive); in experiment [7], -6.29% (inactive). The binding (% of control) in experiment [8] was 111% (inactive). Besides, the efflux inhibition (fraction of control) in [9] was 0 (inactive). For the same compound, the differentiation response in experiment [11] was -10.4% (inactive).
`O=C(OCCN1CCCC1)C1(c2ccccc2)CCCC1`: in experiment [1], the double positive events is 65.8%. For the same compound, the vesicle binding response in experiment [1] is 226% (inactive). Further, the values for the inhibition in [2], in [6] and in experiment [10] were -4.52% (inactive), -5.26% (inactive) and -8% (inactive), respectively. The superoxide response (% of plate) in [3] is 86.5% (inactive). Besides, the aptamer binding inhibition in experiment [4] is 1% (inactive). Also, the response in experiment [5] was 1.23% (inactive); in experiment [7], 1.69% (inactive). For the same compound, the binding (% of control) in experiment [8] is 97% (inactive). For the same compound, the efflux inhibition (fraction of control) in experiment [9] is -0.06 (inactive). Moreover, the differentiation response in experiment [11] is -7.2% (inactive).
In turn, `CCC12CN3CC(CC)(CN(C1)C31C(=O)N(C)c3ccc(C)cc31)C2=O` (stereo unspecified) came in with a double positive events in [1] of 59.5%. Besides, the vesicle binding response in experiment [1] was 181% (inactive). In addition, the inhibition in experiment [2] was -2.82% (inactive); in experiment [6] it was 0.32% (inactive); in [10], -1% (inactive). Moreover, in experiment [3], the superoxide response (% of plate) is 94.6% (inactive). Also, in experiment [4], the aptamer binding inhibition is -3% (inactive). Also, the response is -18.8% (inactive) in [5] and 4.91% (inactive) in [7]. Besides, in [8], the binding (% of control) was 102% (inactive). Also, the efflux inhibition (fraction of control) in [9] was 0 (inactive). The differentiation response in experiment [11] is -10.9% (inactive).
Take `CCC(=O)c1ccc(O)cc1`: the double positive events in experiment [1] came out at 72%. In addition, in [1], the vesicle binding response is 882% (inactive). Moreover, the inhibition in [2] is -6.68% (inactive); in experiment [6] it was -11.7% (inactive); in experiment [10], 19% (inactive). Also, the superoxide response (% of plate) in experiment [3] is 87.9% (inactive). Besides, the aptamer binding inhibition in experiment [4] was 3% (inactive). For the same compound, the response in experiment [5] is -7.88% (inactive); in experiment [7], 3.37% (inactive). The binding (% of control) in [8] is 94.5% (inactive). For the same compound, in [9], the efflux inhibition (fraction of control) is -0.14 (inactive). Besides, the differentiation response in [11] was 10% (inactive).
`COCc1cc(=O)[nH]c(Nc2nc3ccccc3o2)n1`: the double positive events in experiment [1] was 62.6%. The vesicle binding response in experiment [1] is 117% (inactive). The inhibition was -7.93% (inactive) in experiment [2], -0.3% (inactive) in experiment [6] and 4% (inactive) in experiment [10]. Moreover, the superoxide response (% of plate) in experiment [3] was 86.3% (inactive). The aptamer binding inhibition in [4] was 3% (inactive). The response in experiment [5] was -16.5% (inactive); in experiment [7], 6.3% (inactive). In addition, the binding (% of control) in experiment [8] is 108% (inactive). Further, in experiment [9], the efflux inhibition (fraction of control) was 0 (inactive). In addition, the differentiation response in experiment [11] was 6.83% (inactive).
In experiment [1], `COc1ccc2c(CCNC(=O)c3ccc([N+](=O)[O-])cc3)c[nH]c2c1` yielded a double positive events of 56.1%. In addition, in [1], the vesicle binding response was 210% (inactive). The inhibition in experiment [2] was -5.89% (inactive); in experiment [6], -2.03% (inactive); in [10], 4% (inactive). Also, in experiment [3], the superoxide response (% of plate) is 105% (inactive). Besides, the aptamer binding inhibition in [4] was 3% (inactive). Besides, the response is 7.52% (inactive) in [5] and -0.21% (inactive) in experiment [7]. In addition, the binding (% of control) in experiment [8] is 101% (inactive). Besides, in experiment [9], the efflux inhibition (fraction of control) is -0.03 (inactive). Moreover, in experiment [11], the differentiation response was -21.6% (inactive).
On to `COc1ccc(C(=O)NC(=O)NC2(C(Cl)(Cl)Cl)OCCO2)cc1`, for which the double positive events in experiment [1] stood at 60.6%. The vesicle binding response in experiment [1] was 214% (inactive). Besides, the inhibition was -21.6% (inactive) in experiment [2], 13.5% (inactive) in [6] and 9% (inactive) in [10]. For the same compound, the superoxide response (% of plate) in [3] is 86.9% (inactive). The aptamer binding inhibition in experiment [4] was 4% (inactive). The response in [5] is -20.1% (inactive); in experiment [7], -0.88% (inactive). Further, the binding (% of control) in experiment [8] is 94.7% (inactive). The efflux inhibition (fraction of control) in [9] is 0.12 (inactive). Further, the differentiation response in [11] is -2.03% (inactive).
